Out of some 99,000 compounds screened, about 340 (0.34%) were called active. This is one part of a sample in which actives are shown more often than they occur. No stated cut-off is given here; in the data, active means TR-FRET ratio above about 2300; inactive means the rest.
Test: TR-FRET detection interference compounds, primary screen, artefact control for PPARgamma SRC-1 recruitment agonists, biochemical, TR-FRET emission ratio (AID 1051)
Conditions: TR-FRET detection artefact counter-screen, at 8 µM, stronger effect = higher value

Compound	TR-FRET ratio
OCC#CC[N+]1(CC#Cc2ccccc2)CCCC1	1790 (inactive)
O=C1N=c2ccccc2=C/C1=C\c1c(O)[nH]c(=S)[nH]c1=O	1870 (inactive)
COc1cc(-n2c(=S)[nH]c3ccc(C)cc3c2=O)c(Cl)cc1Cl	2560 (active)
CCOP(=O)(OCC)C(NC(=O)c1ccc(C)cc1)C(Cl)(Cl)Cl (stereo not given)	1720 (inactive)
COc1ccc(C2N3CC(C)(C)CN23)cc1 (stereo not given)	1740 (inactive)

From PubChem BioAssay AID1051 (The Scripps Research Institute Molecular Screening Center, 2008)
